The sample as a whole holds a higher share of hits than the screen did.
HT1080 IDH1KD tx = kills HT-1080 cells with IDH1 knockdown. HT-1080 IDH1 knockdown viability, ATP luminescence, 48 h. 360,000 compounds, 2% hits. AID 686971. Potency, µM (highest dose often 46.1 µM), inactives show at the highest dose activity, negative = toxicity, hits mostly cytotoxic;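 note: potency is the fitted concentration of half-maximal effect; 0% = DMSO wells and -100% = cell-free medium wells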
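After a 2 h attachment period, IDH1KD HT-1080 cells took pin-transferred compound for 48 h at 37 °C; ATP-based luminescence after 10 min room-temperature reagent incubation reported viability.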
TDP1 cell CPT = DT40-hTDP1 cell growth loss with CPT | chicken DT40 Tdp1-/-;hTDP1 cells + 20 nM CPT, ATP luminescence, 48 h | Potency, µM (top dose mostly 46.2 µM), for inactives: top-dose activity change, negative = growth inhibition, actives largely listed as inhibitors | 420,000 compounds, 12% hits; note: potency is the fitted concentration of half-maximal effect; nearly all actives have a fitted effect of over 55% in size
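Cell growth measured by CellTiter-Glo luminescence after a minimum 48 h, 37 C compound exposure with 20 nM CPT in Tdp1-knockout DT40 cells stably expressing hTDP1, seeded 400/well; qHTS titration format.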
IL1B secr inh = inflammasome signaling inhibition, IL-1 beta readout; 360,000 compounds, 4.7% hits; THP-1 LPS/ATP IL-1B secretion, AlphaLISA, 16 h; stronger effect = lower value; activity change, % at 57.5 µM; in the data active = activity change below about -50%; inconclusive = mostly about -30% to -49%
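THP-1 cells pretreated 1 hr with compounds (up to 57.5 uM final), then stimulated with LPS (250 ng/mL final) plus ATP (1.25 mM final); secreted IL-1B measured by AlphaLISA after 16 hr, decreased signal indicating inhibition.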
TDP1 cell noCPT = qHTS for Inhibitors of human tyrosyl-DNA phosphodiesterase 1 (TDP1): qHTS in cells in absence of CPT; DT40 Tdp1-/- hTDP1 cells, no CPT, ATP luminescence, 48 h; Potency, µM (titrated, usually from 46.2 µM), inactives show at the highest dose activity change, negative = growth inhibition, most hits filed as inhibitors; 420,000 compounds, 15% hits; AID 686978, 2013; note: potency is the fitted concentration of half-maximal effect; nearly all actives have a fitted effect of over 55% in size
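Luminescent ATP content (CellTiter-Glo) served as the growth readout. Knockout chicken DT40 cells expressing human TDP1 were exposed to compounds without camptothecin for a minimum 48 hr at 37 °C.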
ALOX12 inh = inhibitors of human 12S-lipoxygenase ALOX12. P18054. purified 12hLO, xylenol orange hydroperoxide absorbance. Potency, µM (titrated, usually from 108 µM), for the others: top-dose activity change, negative = inhibition, usual class: inhibitors. 580,000 compounds, 1.1% hits; note: potency is the fitted concentration of half-maximal effect
Target sequence (P18054 whole entry, looked up): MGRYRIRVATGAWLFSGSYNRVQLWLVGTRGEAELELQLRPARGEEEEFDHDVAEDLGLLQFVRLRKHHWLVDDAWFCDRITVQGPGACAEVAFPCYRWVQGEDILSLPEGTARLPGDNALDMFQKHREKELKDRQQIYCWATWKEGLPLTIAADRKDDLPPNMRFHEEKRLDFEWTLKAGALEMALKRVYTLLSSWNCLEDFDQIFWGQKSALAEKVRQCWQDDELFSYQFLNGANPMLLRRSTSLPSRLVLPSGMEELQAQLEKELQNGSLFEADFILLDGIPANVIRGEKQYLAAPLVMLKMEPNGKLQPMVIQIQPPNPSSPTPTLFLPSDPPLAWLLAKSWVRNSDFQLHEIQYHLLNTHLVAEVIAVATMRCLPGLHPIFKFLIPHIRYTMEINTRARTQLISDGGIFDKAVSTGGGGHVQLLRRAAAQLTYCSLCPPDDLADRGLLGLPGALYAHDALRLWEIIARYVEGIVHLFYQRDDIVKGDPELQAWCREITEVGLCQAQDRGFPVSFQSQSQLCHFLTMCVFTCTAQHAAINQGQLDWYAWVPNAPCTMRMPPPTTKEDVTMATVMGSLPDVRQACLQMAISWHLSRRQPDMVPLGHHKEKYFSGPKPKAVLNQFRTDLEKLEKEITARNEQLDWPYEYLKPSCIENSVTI
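Purified human 12hLO at 150 nM in 25 mM Hepes, 0.01% Triton X-100, pH 7.0, preincubated 15 min at room temperature with compound. Reaction started with 40 uM arachidonic acid, 30 min at room temperature. Hydroperoxide measured by Fe-xylenol orange, 573/405 nm absorbance ratio.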
HT1080-NT tox = kills 2HG-producing HT-1080-NT fibrosarcoma cells. HT-1080-NT fibrosarcoma viability, CellTiter-Glo ATP luminescence, 48 h. Potency, µM (titrated, usually from 46.1 µM), inactives show at the highest dose activity, negative = less viability, actives largely listed as cytotoxic. 360,000 compounds, 1.6% hits;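 note: NT is the 2HG producing partner of a matched IDH1 knockdown line; potency is the fitted concentration of half-maximal effect; 0% = DMSO-treated cells and -100% = media-only wells without cells; nearly all actives have a fitted effect of over 55% in size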
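Viability by CellTiter-Glo luminescence after 48 h compound exposure at 37C of HT-1080-NT cells (750/well, RPMI, 5% FBS). % activity scaled between DMSO wells and medium-only wells, then curve-fitted and categorized by curve class.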
An asterisk follows results filed as active; i = inactive; ? = inconclusive; . = no result shown; [ ] = another dose, or the depositor's remark. Unless noted, calls come from the whole dose curve; as a rule, active = well fitted curve in the direction sought with a large enough effect; inconclusive = small, poorly fitted or top-dose-only effect, or another doubt; inactive = no such curve, though single readings can be large; an effect the other way counts as inactive or inconclusive. Unless noted, % is set by controls: 0 for no effect and ±100 for the full control effect.

SMILES	HT1080 IDH1KD tx	TDP1 cell CPT	IL1B secr inh	TDP1 cell noCPT	ALOX12 inh	HT1080-NT tox
CCC(C)NCc1ccccc1 (configuration not stated)	.	.	.	.	8%	.
Cn1cc([N+](=O)[O-])c(C(=O)NCc2ccccc2)n1	-4%	-6%	-19	-5%	?	-2%
O=C(N/N=C/C=C/c1ccccc1)C1CC1c1ccccc1 (configuration not stated)	?	18µM*	-11	12µM*	4%	-28%
COC(=O)c1ccc(C(=O)NC2CCCc3c2cnn3-c2ccc(C)c(C)c2)cc1 (configuration not stated)	23µM*	1.3µM*	8	1µM*	i	15µM*
C=C1CCC[C@]2(C)C[C@H]3OC(=O)C(CNC(CC)CO)[C@H]3CC12 (some centres not stated)	21µM*	?	-98*	18µM*	277%	?
O=C(Cc1ccccc1)Nc1nc(-c2ccc(F)c(F)c2)cs1	0%	1.8µM*	-14	?	0%	1%
O=C(Nc1nc(-c2ccccn2)cs1)C1CC(=O)N(c2ccccc2F)C1 (configuration not stated)	.	.	.	.	6%	.
CCOC(=O)c1cccc(NC(=O)CC2C(=O)N(c3ccc(OC)cc3)C(=O)N2C2CCCC2)c1 (configuration not stated)	.	23µM*	.	23µM*	-26%	.
O=C(NCCNC(=O)c1cc(Cl)ccc1Cl)c1ccco1	11%	-2%	-5	-12%	-11%	20%
COc1ccc(CC(N)c2csc(NC(=O)Nc3ccccc3C(C)C)n2)cc1 (configuration not stated)	?	8.2µM*	?	16µM*	-29%	?
CCOC(=O)c1c(-c2ccccc2)oc2ccc(OCC(O)CNCCN(C)C)cc12 (configuration not stated)	13µM*	16µM*	-103*	?	-6%	18µM*
CC(C)CCNC(=O)CCC(=O)NCCC1=CCCCC1	.	.	.	.	0%	.
CCCCCOc1ccc(/C=C/C(=O)O)cc1	.	.	.	.	7%	.
CC1=NN(C(=O)c2ccc(Cn3nc(C)c(Br)c3C)cc2)C(O)(C(F)(F)F)C1 (configuration not stated)	-6%	0.82µM*	65	0.58µM*	26%	-3%
O=C1c2ccccc2C(=O)N1OS(=O)(=O)c1ccc(F)cc1	-6%	2.6µM*	-5	2.1µM*	?	-4%
CN1C[C@@H](NC(=O)CC(C)(C)C)C[C@H]1c1nc(-c2ccc(OC(F)(F)F)cc2)no1	.	.	.	.	25%[176 µM]	.
C=Cc1ccc(Cn2nc(-c3ccc(C)c(S(=O)(=O)N(CC)CC)c3)ccc2=O)cc1	.	16µM*	.	?	4%	.
Clc1ccc2nc(CN3CCCCC3)cn2c1	4%	?	6	-2%	7%	8%
CC1=C(c2ccccc2)[N+](=O)C(C)(c2ccc(C)cc2)N1[O-] (configuration not stated)	.	.	.	.	11%	.
c1ccc2cc(Sc3ncnc4c3oc3ccccc34)ccc2c1	-1%	?	-7	?	-9%	-2%
CCn1cc2nc(SCc3cccc(OC)c3)n(Cc3ccc(Cl)cc3)c(=O)c2n1	.	16µM*	.	13µM*	?	.
CCOC(=O)[C@]12CCCC=C1N(CCC1=CCCCC1)C(=O)[C@H](CC(=O)NCC13CC4CC(CC(C4)C1)C3)C2	?	?	1	?	-14%	?
c1cnc2c(c1)ccc1cccnc12	7.3µM*	3.7µM*	110	3.7µM*	0%	7.3µM*
COc1cc(C(=O)N2CCN(c3ccc(C)cc3C)CC2)cc(OC)c1OC	5.8µM*	2.9µM*	95	3.7µM*	264%	4.6µM*
Cc1ccc(-c2nc3ccccc3[nH]2)cc1NC(=O)/C=C/c1ccco1	?	?	?	16µM*	-30%	?
SMILES	HT1080 IDH1KD tx	TDP1 cell CPT	IL1B secr inh	TDP1 cell noCPT	ALOX12 inh	HT1080-NT tox
CC(Oc1ccc(C#N)cc1Cl)C(=O)Nc1ccnn1C(C)C (configuration not stated)	.	.	.	.	4%	.
N#Cc1ccccc1Cn1c(=O)n(CCCC(=O)NCc2ccc3c(c2)OCO3)c(=O)c2sccc21	.	?	.	?	-19%	.
CCOC(=O)/C=C(C)\C=C\c1c[nH]c2ccccc12	?	-6%	-64*	29µM*	?	?
CC(OC(=O)c1ccc([N+](=O)[O-])o1)C(=O)Nc1nc(-c2ccc(F)c(F)c2)cs1 (configuration not stated)	-5%	21µM*	?	21µM*	-27%	0%
O=C(NCCc1ccccc1)c1ccc2c(c1)S(=O)(=O)c1cc(Cl)ccc1C2=O	8%	21µM*	5	-94%	-23%	5%
COc1ccc(Nc2nc(N)nc(CN3CCN(c4ccc(F)cc4)CC3)n2)cc1	-2%	?	?	15µM*	-18%	-17%
CCN(CC)CCN1C(=O)C2C(C(=O)Nc3ccc(C(C)C)cc3)C3C=CC2(O3)C1C(=O)NC1CCCCC1 (configuration not stated)	?	1%	-14	-23%	-15%	-1%
CC(=O)CNC(C)(C)C(C)=O	.	.	.	.	-27%	.
CNc1cc(C(=O)O)nc2ccccc12	.	0.89µM*	.	1.1µM*	.	.
COC(=O)C1=CN(c2ccc3c(c2)OCO3)C(N)=C(C#N)C1c1ccccc1 (configuration not stated)	12µM*	5.2µM*	-19	5.8µM*	?	18µM*
C/C(=N\NC(=O)COc1ccc(C(C)(C)C)cc1)c1ccc(OC(F)F)cc1	-6%	-3%	-13	?	26%	-9%
CCOC(=O)c1cnc2c(ccc3ccccc32)c1Nc1cccc(Cl)c1	.	-5%	.	-20%	-18%	.
CCOc1ccc(CN2CCN(Cc3[nH]c4ccc(OC)cc4c3C)CC2CCO)cc1 (configuration not stated)	?	?	-66*	?	?	?
C=CCNC(=S)Nc1ccc(C)cc1Br	.	.	.	.	51%	.

From PubChem BioAssay
